Several values for one entry are separate records, joined by “and”; a condition that tells them apart may be missing. Identical values can stand only once. Results filed as inconclusive are left out. Unmarked numbers belong to inactive results. Calls come from the whole dose curve; as a rule, active = well fitted curve in the direction sought with a large enough effect in the signal ratio, with a control signal flat; inconclusive = small, poorly fitted or top-dose-only effect, or a change in a side signal; inactive = no such curve, though single readings can be large or run the other way; the % refers to the signal ratio.
These compounds were tested against Glucocorticoid receptor (Homo sapiens) (UniProt P04150) (assay: qHTS assay for small molecule agonists of glucocorticoid receptor signaling (AID 588532)). Details: HeLa MMTV-bla, beta-lactamase ratio, agonist, 18 h; hits give high values; percent of dexamethasone control, DMSO zero.
Text: NIH Chemical Genomics Center [NCGC] U.S. Environmental Protection Agency [EPA] National Institutes of Environmental Health Sciences [NIEHS] National Toxicology Program [NTP] NCGC Assay Overview The Glucocorticoid receptor (GR), a nuclear receptor subfamily member and its natural ligands includes […] etc. The GR is a validated drug target for inflammation. GR ligands such as dexamethasone are clinically available as anti-inflammatory drugs. Glucocorticoids implicate role in carbohydrate, protein and lipid metabolisms and programmed cell death. They are also a component of many chemotherapy regimens for the treatment of leukemias, lymphomas, and myelomas because of their role in the induction of apoptosis.
NCGC Assay Protocol Summary Using a beta-lactamase reporter-gene under control of glucocorticoid response element (GRE), a cell-based assay [CellSensor MMTV-bla HeLa cell line assay developed by Invitrogen] was used to measure GR ligands signaling. CellSensor MMTV-bla HeLa cells were used with assay medium containing 1% charcoal/dextran treated FBS, 0.1 mM NEAA, 1 mM sodium pyruvate and 25mM HEPES. The assay was performed in clear bottom black Greiner 1536-well plates. Dexamethasone and Mifepristine were used in the screen as agonist and antagonist positive controls respectively. Library compounds were measured for their ability to stimulate the reporter gene activity. Compounds were screened in a titration series in 1536-well format. The fluorescence intensity (405 nm excitation, 460/530 nm emission) was measured using an EnVision plate reader. Data was normalized relative to Dexamethasone control (0.1 uM, 100%), and DMSO only wells (basal, 0%). Concentration-response titration points for each compound were fitted to the Hill equation yielding concentrations of half-maximal stimulation (EC50) and maximal response (efficacy) values. qHTS protocol for GR beta-lactamase assay in agonist mode [Step] [Parameter] [Value] [Description] 1. Reagent; 6 uL; 1500 cells/well 2. Incubation; 37 C for 3-5 hrs 3. Compounds; 23 nL; 0.59 nM to 92 uM 4. Controls (Dexamethasone); 23 nL, - One column with dose response, start 4.6uM, 1:3 dilutions in duplicates - Final concentrations of 0.1 uM and 2 nM in two columns 5. Incubation; 37 C for 18 hrs 6. Detection reagent; 1 uL of CCF4-dye 7. Incubation; RT for 2 hrs 8. Detection; Fluorescence; Envision plate reader

Sequence of Glucocorticoid receptor (Homo sapiens) (P04150 whole entry, looked up): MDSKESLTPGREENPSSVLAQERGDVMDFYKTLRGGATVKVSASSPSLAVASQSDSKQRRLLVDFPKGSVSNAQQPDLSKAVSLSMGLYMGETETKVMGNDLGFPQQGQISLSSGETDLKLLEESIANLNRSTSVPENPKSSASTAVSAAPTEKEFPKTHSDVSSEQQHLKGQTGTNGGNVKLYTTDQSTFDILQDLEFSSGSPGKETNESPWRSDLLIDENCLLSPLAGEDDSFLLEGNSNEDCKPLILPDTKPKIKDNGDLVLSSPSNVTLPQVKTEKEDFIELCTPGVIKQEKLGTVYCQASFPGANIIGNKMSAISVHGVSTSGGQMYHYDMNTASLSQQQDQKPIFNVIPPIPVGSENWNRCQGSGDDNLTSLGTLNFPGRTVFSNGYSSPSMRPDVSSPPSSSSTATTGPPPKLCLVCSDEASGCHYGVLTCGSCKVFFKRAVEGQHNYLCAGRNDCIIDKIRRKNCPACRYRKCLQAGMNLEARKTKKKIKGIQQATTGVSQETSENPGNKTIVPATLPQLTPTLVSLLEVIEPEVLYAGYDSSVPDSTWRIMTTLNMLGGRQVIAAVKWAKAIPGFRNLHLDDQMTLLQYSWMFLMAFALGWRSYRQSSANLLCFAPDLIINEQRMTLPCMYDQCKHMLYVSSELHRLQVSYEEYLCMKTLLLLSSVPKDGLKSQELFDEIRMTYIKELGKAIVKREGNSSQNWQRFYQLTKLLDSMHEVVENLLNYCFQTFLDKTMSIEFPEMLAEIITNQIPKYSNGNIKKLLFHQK

Row | Structure (SMILES) | activation
1 | Clc1cc(Cl)c(Cl)cc1Cl | 3.81% and -2.02%
2 | NC1=NC(S)C2N=CN=C2N1 (stereo not given) | -9.94%
3 | CCCCCCCCO | -2.22% and -1.08%
4 | O=C(O)c1ccc(O)cc1O | 0.41% and -0.627%
5 | Cc1cccc(O)c1 | 1.46% and -4.97%
6 | CCO[Si](CCCN)(OCC)OCC | 5.03% and 9.33%
7 | CCCCOCCO | -3.83% and -1.18%
8 | O=C(O[C@@H]1Cc2c(O)cc(O)cc2O[C@@H]1c1cc(O)c(O)c(O)c1)c1cc(O)c(O)c(O)c1 | 4.83%
9 | C=Cc1ccccc1Cl | -0.22%
10 | CC1(C)S[C@@H]2[C@H](NC(=O)COc3ccccc3)C(=O)N2[C@H]1C(=O)O | 10.3%
11 | CCCCCCCCCCCCCCC1CO1 (stereo not given) | 1.74% and -2.57%
12 | Cc1ccc(N)c([N+](=O)[O-])c1 | 2.77% and 13.2%
13 | COC(=O)c1ccc(C=O)cc1 | 8.1% and -8.49%
14 | CC(=O)OC/C=C(\C)CCC=C(C)C | 3.31% and -2.94%
15 | O=C(O)c1ccccc1C(c1ccc(O)cc1)c1ccc(O)cc1 | -2.81% and -6.49%
16 | COc1ccc2nc(N)sc2c1 | -7.22% and -9.63%
17 | O=S(=O)(O)c1ccccc1 | -5.18%
18 | CCCCCCCCCCCCCC(=O)O | -3.49% and -3.58%
19 | C=CCc1ccc(OC)c(OC)c1 | -12.3%
20 | Cc1c(N=C=O)cccc1N=C=O | -8.06% and -0.129%

Row | Structure (SMILES) | activation
21 | c1ccc2scnc2c1 | -6.61%
22 | O=C1CCc2ccccc2O1 | -2.22%
23 | C1OCOCO1 | 3.41%
24 | CCO | -4.6%
25 | CC12CCC(CC1=O)C2(C)C (stereo not given) | -1.08% and -9.03%
26 | Nc1ccc(Cl)cc1Cl | -1.05% and -10.1%
27 | O=C(O)CC(C(=O)O)C(CC(=O)O)C(=O)O (stereo not given) | -3.1% and -3.88%
28 | C=C(C)C1CC=C(C)C(O)C1 (stereo not given) | 0.682%
29 | Clc1cc(Cl)c(Cl)c(Cl)c1Cl | -4.89% and 1.1%
30 | C[C@H](CCC(=O)O)[C@H]1CC[C@H]2[C@@H]3CC[C@@H]4C[C@H](O)CC[C@]4(C)[C@H]3CC[C@]12C | -9.27% and -13.3%
31 | C=CC(=O)OCCOCCOCCOCCOC(=O)C=C | -5.18%
32 | Cc1ccccc1C | -7.63% and -0.245%
33 | CCCCC(CC)CN (stereo not given) | -3.51% and -4.52%
34 | CCCN(CCC)C(=O)SCC | 1.32% and 12.8%
35 | COc1cc(/C=C/c2ccccc2)oc(=O)c1 | 1.13%
36 | COc1c2ccoc2cc2oc(=O)ccc12 | 3.88%
37 | OCCNCCO | -6.89% and -4.55%
38 | O=C(/C=C/c1ccc(O)c(O)c1)O[C@@H](C(=O)O)[C@@H](OC(=O)/C=C/c1ccc(O)c(O)c1)C(=O)O | 1.43%
39 | O=[N+]([O-])c1cccc(Cl)c1Cl | 3.57% and 3.5%
40 | CCC(C)c1ccccc1O (stereo not given) | -11.6% and -11.3% and 1.07%

Source: PubChem BioAssay (NCATS)
